Source: PubChem BioAssay (NCI)
About 79,000 compounds went through this panel and 15% of them were active in at least one assay; those are over-represented in the sample as a whole. Unmarked numbers belong to inactive results. The source made the active and inactive calls. Rule as the data show it: active = growth inhibition above about 70%; inactive = the rest.

What was measured:
[1] = NCI Yeast Anticancer Drug Screen. Data for the rad50 strain (AID 155);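 also: 0% = growth of vehicle-only cultures of the same strain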; details: S. cerevisiae rad50 strain growth inhibition, stronger effect = higher value
Procedure, shortened: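 Compounds were tested on a yeast strain with an engineered DNA damage repair alteration; the reported value is growth inhibition normalised to vehicle treatment.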

[2] = NCI Yeast Anticancer Drug Screen. Data for the mec2-1 strain (AID 157); details: S. cerevisiae mec2-1 strain, stronger effect = higher value
Procedure, shortened: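 Growth inhibition is read against vehicle-treated controls after compound exposure of the mec2-1 yeast strain, which is defective in DNA damage repair or cell cycle control.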

[3] = NCI Yeast Anticancer Drug Screen. Data for the sgs1 mgt1 strain (AID 161);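 also: 0% = growth of cultures given vehicle only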; details: S. cerevisiae sgs1 mgt1 strain, stronger effect = higher value
Procedure, shortened: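 Percent growth inhibition was derived by comparing compound-exposed mutant yeast with vehicle-exposed cultures. The strain carries alterations in DNA damage repair.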

[4] = NCI Yeast Anticancer Drug Screen. Data for the cln2 rad14 strain (AID 165);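 also: 0% = growth equal to vehicle treated cultures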; details: S. cerevisiae cln2 rad14 strain, stronger effect = higher value
Procedure, shortened: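 Growth inhibition, relative to vehicle-treated controls, is the read-out. The test organism is a yeast strain with defined genetic alterations, cln2 rad14.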

[5] = NCI Yeast Anticancer Drug Screen. Data for the bub3 strain (AID 167); details: S. cerevisiae bub3 mutant strain, stronger effect = higher value
Procedure, shortened: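 Growth of a checkpoint-deficient yeast mutant is measured after compound exposure. Values represent inhibition relative to vehicle.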

[6] = NCI Yeast Anticancer Drug Screen. Data for the mlh1 rad18 strain (AID 175); details: S. cerevisiae mlh1 rad18 strain growth inhibition, stronger effect = higher value
Procedure, shortened: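 Cells of a genetically altered yeast strain, deficient in DNA damage repair, were treated with compound. Their growth was then compared with that of vehicle-treated cultures to give inhibition.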

[7] = at 5.0 µM (retest, dose inferred, filed as 0.5)
[8] = at 50.0 µM (retest, dose inferred, filed as 5.0)

Structure (SMILES) | growth inhibition [1, 7] [%] | growth inhibition [1, 8] | growth inhibition ([1]; at 50.0 µM) | growth inhibition [2, 7] [%] | growth inhibition [2, 8] | growth inhibition ([2]; at 50.0 µM) | growth inhibition [3, 7] [%] | growth inhibition [3, 8] | growth inhibition ([3]; at 50.0 µM) | growth inhibition [4, 7] [%] | growth inhibition [4, 8] | growth inhibition ([4]; at 50.0 µM) | growth inhibition [5, 7] [%] | growth inhibition [5, 8] | growth inhibition ([5]; at 50.0 µM) | growth inhibition [6, 7] [%] | growth inhibition [6, 8] | growth inhibition ([6]; at 50.0 µM)
COC1/C=C/OC2(C)Oc3c(C)c(O)c4c(c3C2=O)C(=O)c2cnc(nc2C4=O)/C(C)=C\C=C\C(C)C(O)C(C)C(O)C(C)C(OC(C)=O)C1C (configuration not stated) | 10 | 97% (active) | 53.9% | 17 | 99% (active) | 55.2% | 9 | 99% (active) | 42.2% | 36 | 97% (active) | 56.1% | 23 | 98% (active) | 48.9% | 20 | 98% (active) | 50.9%
C/C(=N/NC(N)=S)C(CN(C)C)C(C1=C(O)c2ccccc2OC1)c1ccccc1 (configuration not stated) | 8 | 8% | 68% | 2 | 2% | 52.5% | 4 | 4% | 78.3% (active) | -1 | -1% | 65.8% | 12 | 12% | 65.2% | 0 | 0% | 66.8%
CCC(Cl)COP(=O)(OC(c1ccc(Cl)c(Cl)c1)P(=O)(OCC(Cl)CC)OCC(Cl)CC)C(CC)CCl (configuration not stated) | 6 | 71% (active) | 86.7% (active) | -81 | 45% | 96.2% (active) | -3 | 45% | 94.2% (active) | -4 | 57% | 83.5% (active) | -2 | 57% | 79.5% (active) | 6 | 80% (active) | 94.2% (active)
Nc1c(C(=O)O)cccc1[N+](=O)[O-] | 2 | -1% | -5.1% | 1 | -2% | 9.25% | -1 | -1% | -9.1% | -1 | 3% | 23.2% | 1 | 0% | -2.1% | 1 | 3% | -5.05%
CC(C)(C)OC(=O)c1ccc(NCC2=C(Br)C(=O)C=CC2=O)cc1 | 18 | 98% (active) | 89.8% (active) | 12 | 99% (active) | 94% (active) | 15 | 97% (active) | 83.4% (active) | 5 | 94% (active) | 89.1% (active) | 0 | 96% (active) | 80.8% (active) | 14 | 99% (active) | 89.5% (active)
CCCCCC(C)(O)C#CC(C)(O)CCCCC (configuration not stated) | 2 | 99% (active) | 38.8% | 5 | 99% (active) | 4.55% | 1 | 99% (active) | 30.7% | 5 | 98% (active) | 75.7% (active) | 3 | 96% (active) | 21.3% | 2 | 99% (active) | 26.7%
O=C(C[n+]1ccc2ccccc2c1)c1ccc2ccc3ccccc3c2c1 | 5 | 92% (active) | 97.7% (active) | 0 | 73% (active) | 85.8% (active) | -3 | 89% (active) | 96% (active) | 1 | 72% (active) | 98.2% (active) | -11 | 92% (active) | 93% (active) | -4 | 99% (active) | 98.7% (active)
CC(=O)O[C@H]1[C@@H]2CC(C)(C)CC2=C(C=O)C2(C=O)CC12C (some centres not stated) | 40 | 99% (active) | 99.5% (active) | 65 | 100% (active) | 99.5% (active) | 62 | 99% (active) | 99.7% (active) | 37 | 99% (active) | 99.2% (active) | 54 | 99% (active) | 46.8% | 55 | 99% (active) | 99.7% (active)
Cn1c(=NCCc2ccccc2)oc2ccc(Cl)cc21 | -6 | 17% | 6.15% | -7 | 9% | 1.7% | -7 | 29% | 30.3% | -4 | 16% | 73% (active) | 4 | 33% | 18.6% | -3 | 25% | 18.6%
COc1ccc2c(Cc3cccc([N+](=O)[O-])c3)cncc2c1O | 4 | 68% | 29.8% | -2 | 86% (active) | 35.4% | -6 | 65% | 24% | 4 | 76% (active) | 37.1% | 3 | 91% (active) | 85% (active) | 5 | 92% (active) | 58.8%
COc1ccc2c(c1)CCCN2CCCCCCCCCCN1CCCCC1 | 13 | 38% | 71.3% (active) | 7 | 34% | 56.9% | 36 | 73% (active) | 80.8% (active) | 28 | 28% | 71.2% (active) | 35 | 60% | 59.8% | 25 | 25% | 61.4%
Clc1ccccc1/C=C/c1ccccn1 | -8 | 4% | 41.2% | -6 | -16% | 30.7% | -8 | 1% | 74.7% (active) | -9 | -16% | 16.2% | -3 | 30% | 67.5% | -7 | -6% | 71.8% (active)
c1ccc2c(c1)C[N+]1(CCCCCCC1)C2 | 19 | 51% | 74.2% (active) | 6 | 64% | 72.7% (active) | -2 | 77% (active) | 69.9% | -14 | 25% | 53.6% | -3 | 36% | 58.9% | 6 | 88% (active) | 65.8%
Nc1ccc2ccccc2c1N=Cc1ccccc1[N+](=O)[O-] | -3 | 72% (active) | 85.8% (active) | -10 | 90% (active) | 29.8% | 5 | 92% (active) | 96.8% (active) | -9 | 54% | -40.1% | 15 | 85% (active) | 30.2% | 11 | 91% (active) | 84.3% (active)
CCCCCCCCCCCC(=O)Oc1c(Cl)c(Cl)c(C#N)c(Cl)c1Cl | 5 | 0% | 70.7% (active) | 2 | 3% | 23.4% | 5 | 7% | 60.9% | 12 | -1% | 48.6% | 1 | -1% | 8.7% | 5 | 13% | 86.7% (active)
O=S(=O)(O)CNc1cc(Cl)cc(Cl)c1 | 34 | 78% (active) | 13.9% | 9 | 28% | -5% | 1 | 17% | 2.3% | 4 | 16% | -53.4% | 6 | 85% (active) | 2.1% | 8 | 33% | 41.8%
CC(=O)OCc1cc2c(s1)C(=O)c1sccc1C2=O | 21 | 83% (active) | 49.6% | 8 | 67% | 81% (active) | 12 | 15% | 88.8% (active) | 11 | 21% | 86.2% (active) | 41 | 60% | 88.7% (active) | 24 | 89% (active) | 89% (active)
CN[C@@H](Cc1cccc2ccccc12)C(=O)N[C@@H](CC(C)C)B(O)O | 34 | 51% | 27.1% | 37 | 40% | 12.1% | 16 | 18% | 3.85% | 53 | 54% | 59.4% | 25 | 16% | 36.5% | 33 | 60% | 16.4%
CC1(C(Cl)(Cl)Cl)C=CC(=NO)C=C1 (configuration not stated) | 1 | 28% | 65.8% | 2 | 34% | 21.4% | 1 | 44% | 70.8% (active) | 3 | 26% | 30.1% | -4 | 29% | 18.7% | -4 | 34% | 54.1%
